# Records with an inconclusive call do not appear. The source made the active and inactive calls. Calls come from the whole dose curve; as a rule, active = well fitted activation curve with a large enough effect; inconclusive = small, poorly fitted or top-dose-only effect; inactive = flat fitted curve, though single readings scatter.
# Assay: Confirmation Concentration-Response Assay for qHTS Assay for Epigenetic Modulators
# Settings: murine C127i LDR cells, GFP reporter derepression, 30 h
# Description: NIH Molecular Libraries Screening Centers Network [MLSCN] NIH Chemical Genomics Center [NCGC] MLSCN Grant: 1 X01 MH079860-01 Assay Provider: Elisabeth D. Martinez, University of Texas SW Medical Center NCGC Assay Overview: This assay, used for the primary screen, was employed here to confirm actives identified from the Locus Derepression (LDR) assay (PubChem AID 1865). The LDR assay detects the derepression of a GFP reporter that is stably integrated in a region of the genome of murine c127i mammary cells that is presumably silenced. Compounds that derepress or induce this reporter locus are identified by enumerating GFP positive cells using an Acumen Explorer Ex3 (TTP Labtech) laser-scanning microplate cytometer.
# NCGC Assay Protocol Summary: Three hundred LDR cells in 5 uL per well were dispensed into black, clear-bottom 1536-well plates. Twenty-three nL compound was transferred to the assay plate and cells were incubated 30 hours at 37 C. Medium was removed, cells were washed two times with PBS, and GFP-positive cells were enumerated as fluorescent objects between the sizes of 20 to 120 um width and depth using an Acumen Explorer Ex3 (TTP Labtech) laser-scanning microplate cytometer. For further details, see Johnson, RL, Huang, W, Jadhav, A, Austin, CP, Inglese, J, Martinez, ED (2008). A quantitative high-throughput screen identifies potential epigenetic modulators of gene expression. […]
compound,measurement,value
O=C1NC(=O)N(CCc2ccc(F)cc2)C(=O)/C1=C/C=C/c1ccccc1,Potency,12.6 µM (active)
